Data from PubChem BioAssay (Tox21).
Results filed as inconclusive are left out. A number with no mark means an inactive call. Activity calls are given as the source filed them. Unless noted, calls come from the whole dose curve.

Each molecule was assayed against Beta-2 adrenergic receptor (Homo sapiens) (UniProt P07550) (assay: Adrenergic beta2 receptor (ADRB2) small molecule agonists, cell-based qHTS assay (AID 1963593;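 note: CHO cells stably overexpressing human ADRB2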)). Conditions: CHO-ADRB2 cells, cAMP HTRF, 30 min; series mostly up to 92.4 µM; activation: at the top concentration.
Sequence of Beta-2 adrenergic receptor (Homo sapiens) (P07550 whole entry, looked up): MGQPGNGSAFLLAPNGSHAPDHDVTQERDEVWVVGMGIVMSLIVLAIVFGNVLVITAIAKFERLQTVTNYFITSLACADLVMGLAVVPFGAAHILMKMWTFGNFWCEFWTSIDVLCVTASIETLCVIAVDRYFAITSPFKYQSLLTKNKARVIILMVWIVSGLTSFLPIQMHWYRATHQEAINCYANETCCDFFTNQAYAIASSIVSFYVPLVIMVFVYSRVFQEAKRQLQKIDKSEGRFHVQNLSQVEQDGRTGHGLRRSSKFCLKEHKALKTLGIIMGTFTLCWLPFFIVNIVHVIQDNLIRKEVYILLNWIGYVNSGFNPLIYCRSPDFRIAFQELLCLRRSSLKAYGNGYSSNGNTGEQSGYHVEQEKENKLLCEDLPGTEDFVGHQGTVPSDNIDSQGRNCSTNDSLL
Method in brief: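 CHO cells stably over-expressing ADRB2 were plated overnight at 37C, then dosed with compounds plus a stimulation mix containing 100uM IBMX and 25uM Ro-20-1724 for 0.5hr at room temperature. cAMP was measured by HTRF competition, 1hr.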
% is set by controls: 0 for no effect and ±100 for the full control effect.

Compound | Potency | activation
Nc1ncc([N+](=O)[O-])s1 | inactive | 
CCCCC(C#N)(Cn1cncn1)c1ccc(Cl)cc1 (stereo not drawn) |  | -31%
Cc1ccccc1N | inactive | 
CCCC1CCCCN1 (stereo not drawn) |  | -31.6% [at 42.5 µM]
ClC(Cl)(Cl)c1ccccc1 |  | -10.7%
CCCCCCCCCCCCBr |  | 4.31%
c1ccc2c(c1)Oc1ccccc1O2 |  | 1.23%
Cc1ccc(N)cc1 | inactive | 
CC(Cl)C(=O)O (stereo not drawn) |  | 11.3%
c1ccc2c(c1)oc1ccccc12 |  | -20.2%
C=CC(=O)OCCO |  | 0%
C=C(C)[C@@H]1CC=C(C=O)CC1 |  | -6.16%
COc1ccc(N)cc1 | inactive | 
CCCCCCCCCCOC(=O)c1ccccc1C(=O)OCCCCCCCCCC |  | 5.48%
CC1(C)CC(=O)CC(C)(C)N1[O] |  | -0.0279%
CCN(CCO)CCO |  | -29.8%
O=C(O)c1ccc(=O)[nH]c1 |  | 17.6% [at 42.5 µM]
CCCCOCCOC(C)=O |  | 0.852%
CN(C)C(=O)C(c1ccccc1)c1ccccc1 |  | -12.9%
CC1=C(C(=O)Nc2ccccc2)SCCO1 |  | -4.01%
COC(=O)c1ccccc1N |  | 21.5%
Cc1ccc(O)c(C)c1 | inactive | 
CCC(C)n1c(=O)[nH]c(C)c(Br)c1=O (stereo not drawn) |  | -13.8%

What follows are molecules tested against D(2) dopamine receptor (Homo sapiens) (UniProt P14416) (assay: Dopamine D2 receptor (DRD2) small molecule agonists, cell-based qHTS assay (AID 1963594; note: nearly all actives have a fitted effect of over 35% in size)). Conditions: HEK293-DRD2 cAMP HTRF, agonist mode, 30 min; series mostly up to 92.4 µM; activation: at the top concentration.
Sequence of D(2) dopamine receptor (Homo sapiens) (P14416 whole entry, looked up): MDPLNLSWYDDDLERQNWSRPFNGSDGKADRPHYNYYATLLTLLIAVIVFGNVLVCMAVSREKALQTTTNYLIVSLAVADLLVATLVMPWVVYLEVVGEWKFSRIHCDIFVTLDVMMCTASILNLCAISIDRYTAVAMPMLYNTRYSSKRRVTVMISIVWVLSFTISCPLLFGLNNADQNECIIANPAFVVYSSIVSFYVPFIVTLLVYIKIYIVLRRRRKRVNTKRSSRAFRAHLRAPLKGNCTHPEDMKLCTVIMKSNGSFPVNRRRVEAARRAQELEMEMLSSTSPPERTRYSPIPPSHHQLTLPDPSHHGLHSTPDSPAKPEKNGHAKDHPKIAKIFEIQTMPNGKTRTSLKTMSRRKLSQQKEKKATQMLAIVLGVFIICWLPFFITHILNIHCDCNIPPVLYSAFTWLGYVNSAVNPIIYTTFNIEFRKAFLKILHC
Method in brief: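 cAMP accumulation in DRD2-HEK293 cells measured by HTRF after 1 h detection; compounds added 10 min before NKH477 (200nM […]) forskolin-analogue stimulation, 30 min at room temperature, with Ro20-1724 present at 0.1 mM final.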

Compound | Potency | activation
Nc1ncc([N+](=O)[O-])s1 | inactive | 
Oc1ccccc1-c1ccccc1 | inactive | 
ClCc1ccccc1 |  | -1.81%
CCCCC(C#N)(Cn1cncn1)c1ccc(Cl)cc1 (stereo not drawn) |  | 0.114%
Cc1ccccc1N | inactive | 
CCCC1CCCCN1 (stereo not drawn) |  | -5.69% [at 42.5 µM]
ClC(Cl)(Cl)c1ccccc1 | inactive | 
CCCCCCCCCCCCBr |  | 0.372%
c1ccc2c(c1)Oc1ccccc1O2 | inactive | 
Cc1ccc(N)cc1 | inactive | 
O=C(CCl)CCl |  | 1.19%
Nc1ccc(Cl)cc1 | inactive | 
O=S(=O)(O)C(F)(F)C(F)(F)C(F)(F)C(F)(F)C(F)(F)C(F)(F)F |  | 2.24%
CC(Cl)C(=O)O (stereo not drawn) |  | -2.27%
c1ccc2c(c1)oc1ccccc12 | inactive | 
CC[C@H](N)c1ccccc1 |  | -0.0273%
C=CC(=O)OCCO | inactive | 
C=C(C)[C@@H]1CC=C(C=O)CC1 |  | -1.47%
CN(CCO)CCO |  | -0.468%

Compound | Potency | activation
COc1ccc(N)cc1 | inactive | 
CCCCCCCCCCOC(=O)c1ccccc1C(=O)OCCCCCCCCCC |  | -2.75%
COS(=O)(=O)c1ccc(C)cc1 |  | -0.805%
CC1(C)CC(=O)CC(C)(C)N1[O] |  | 4.99%
CCN(CCO)CCO |  | -0.296%
O=C(O)c1ccc(=O)[nH]c1 |  | 0.556% [at 42.5 µM]
Nc1ccccc1Cl |  | -3.63%
O=C1C(Cl)=C(Cl)C(=O)c2ccccc21 |  | 2.38%
CCCCCCOC(=O)c1ccccc1C(=O)OCCCCCC | inactive | 
CCCCOCCOC(C)=O | inactive | 
C1CCC2CCCCC2C1 (stereo not drawn) |  | 1.78%
Cc1cc(-c2ccc(N)c(C)c2)ccc1N | inactive | 
CN(C)C(=O)C(c1ccccc1)c1ccccc1 | inactive | 
CC1=C(C(=O)Nc2ccccc2)SCCO1 | inactive | 
Cc1ccccc1CCl |  | 5.55%
COC(=O)c1ccccc1N | inactive | 
Cc1ccc(O)c(C)c1 | inactive | 
C#CC(C)(C)NC(=O)c1cc(Cl)cc(Cl)c1 | inactive | 

What follows are molecules tested against D(2) dopamine receptor (Homo sapiens) (UniProt P14416) (assay: Dopamine D2 receptor (DRD2) small molecule antagonists, cell-based qHTS assay (AID 1963595; active = well fitted inhibition curve with a large enough effect in the signal ratio in the repeat runs, with a control signal flat; the % refers to the signal ratio; note: potency is the fitted concentration of half-maximal effect)). Conditions: HEK293-DRD2 cAMP HTRF antagonist mode; series mostly up to 92.4 µM; activity change, negative = inhibition: at the top concentration.
Method in brief: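 Cells were plated and grown for 24 h at 37 °C. Ro20-1724 (0.1 mM final) went in first, then compound for 10 min. NKH477 (200 nM) with quinpirole (12 nM) followed for 30 min at RT, then HTRF detection reagents for 1 h.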

Compound | Potency | activity change, negative = inhibition
Nc1ncc([N+](=O)[O-])s1 | inactive | 
Oc1ccccc1-c1ccccc1 | inactive | 
ClCc1ccccc1 |  | -12.4%
CCCCC(C#N)(Cn1cncn1)c1ccc(Cl)cc1 (stereo not drawn) | inactive | 
Cc1ccccc1N | inactive | 
CCCC1CCCCN1 (stereo not drawn) |  | 5.97% [at 42.5 µM]
ClC(Cl)(Cl)c1ccccc1 |  | -0.589%
CCCCCCCCCCCCBr |  | 2.07%
c1ccc2c(c1)Oc1ccccc1O2 | inactive | 
Cc1ccc(N)cc1 | inactive | 
O=C(CCl)CCl | inactive | 
Nc1ccc(Cl)cc1 | inactive | 
O=S(=O)(O)C(F)(F)C(F)(F)C(F)(F)C(F)(F)C(F)(F)C(F)(F)F |  | -1.37%
CC(Cl)C(=O)O (stereo not drawn) |  | -3.7%
c1ccc2c(c1)oc1ccccc12 | inactive | 
CC[C@H](N)c1ccccc1 |  | -4.62%
C=CC(=O)OCCO | inactive | 
C=C(C)[C@@H]1CC=C(C=O)CC1 |  | -0.294%
CN(CCO)CCO |  | 1.99%

Compound | Potency | activity change, negative = inhibition
COc1ccc(N)cc1 | inactive | 
CCCCCCCCCCOC(=O)c1ccccc1C(=O)OCCCCCCCCCC |  | 0.933%
COS(=O)(=O)c1ccc(C)cc1 |  | 12.3%
CC1(C)CC(=O)CC(C)(C)N1[O] |  | -6.33%
CCN(CCO)CCO |  | 0.169%
O=C(O)c1ccc(=O)[nH]c1 |  | 11.9% [at 42.5 µM]
Nc1ccccc1Cl |  | -0.452%
O=C1C(Cl)=C(Cl)C(=O)c2ccccc21 | 21.7 µM (active) | 
CCCCCCOC(=O)c1ccccc1C(=O)OCCCCCC | inactive | 
CCCCOCCOC(C)=O | inactive | 
C1CCC2CCCCC2C1 (stereo not drawn) |  | 1.51%
Cc1cc(-c2ccc(N)c(C)c2)ccc1N | inactive | 
CN(C)C(=O)C(c1ccccc1)c1ccccc1 | inactive | 
CC1=C(C(=O)Nc2ccccc2)SCCO1 | inactive | 
Cc1ccccc1CCl |  | 0.387%
COC(=O)c1ccccc1N | inactive | 
Cc1ccc(O)c(C)c1 | inactive | 
C#CC(C)(C)NC(=O)c1cc(Cl)cc(Cl)c1 | inactive | 
CCC(C)n1c(=O)[nH]c(C)c(Br)c1=O (stereo not drawn) |  | 9.04%
